# From PubChem BioAssay (EPA / NIEHS)
# Records with an inconclusive call do not appear. Activity calls are given as the source filed them. Rule for the calls, unless noted: active = hit-call score of the fitted dose curve at least 0.9, where 1 is the maximum; inactive = score below 0.9.
# Legend:
# [1] = target: Aryl hydrocarbon receptor (Homo sapiens) (UniProt P35869); assay: ATG_Ahr_CIS: Attagene CIS-FACTORIAL HepG2 Assay for human Aryl Hydrocarbon Receptor (Ahr) (AID 2282930); settings: HepG2 AhR cis-factorial reporter transcription; actives raise or lower the signal
# Aryl hydrocarbon receptor (Homo sapiens), sequence (P35869 whole entry, looked up): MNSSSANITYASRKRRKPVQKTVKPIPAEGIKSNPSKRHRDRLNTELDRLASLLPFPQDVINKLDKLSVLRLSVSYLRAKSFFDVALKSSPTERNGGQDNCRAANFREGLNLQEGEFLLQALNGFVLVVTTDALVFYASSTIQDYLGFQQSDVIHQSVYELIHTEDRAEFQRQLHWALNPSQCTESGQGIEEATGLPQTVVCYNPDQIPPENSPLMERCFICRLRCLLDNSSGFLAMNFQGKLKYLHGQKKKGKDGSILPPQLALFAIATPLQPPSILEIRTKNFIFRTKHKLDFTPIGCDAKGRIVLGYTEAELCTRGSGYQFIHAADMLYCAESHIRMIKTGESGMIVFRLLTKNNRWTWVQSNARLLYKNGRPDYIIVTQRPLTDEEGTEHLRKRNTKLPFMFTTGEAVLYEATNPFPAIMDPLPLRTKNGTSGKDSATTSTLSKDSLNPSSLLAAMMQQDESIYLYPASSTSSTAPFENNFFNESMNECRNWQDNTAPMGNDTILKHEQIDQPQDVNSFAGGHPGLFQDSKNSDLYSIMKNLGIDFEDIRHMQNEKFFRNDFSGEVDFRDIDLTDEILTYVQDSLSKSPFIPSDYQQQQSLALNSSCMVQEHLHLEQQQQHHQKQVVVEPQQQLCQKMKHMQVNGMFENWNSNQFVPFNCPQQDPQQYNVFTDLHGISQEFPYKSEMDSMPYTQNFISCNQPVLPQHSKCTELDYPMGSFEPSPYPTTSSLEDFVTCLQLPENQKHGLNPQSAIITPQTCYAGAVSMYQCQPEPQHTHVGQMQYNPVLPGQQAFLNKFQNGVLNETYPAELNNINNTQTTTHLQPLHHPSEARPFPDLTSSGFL
# How it was run: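 HepG2, transient MRTU (cis) transfection, 24 h exposure. RNA → cDNA → PCR → 6-FAM primer extension → HpaI 2 h 37 C → CE. Fit: bidirectional, DMSO baseline.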
# [2] = ATG_AP_1_CIS: Attagene CIS-FACTORIAL HepG2 Assay for human Activator Protein 1 (AP-1) (AID 2282931); settings: HepG2 Attagene cis-factorial AP-1 reporter mRNA; actives raise or lower the signal
# How it was run: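 Multiplexed HepG2 reporter assay, 24 h dosing. mRNA induction detected by RT-PCR plus capillary electrophoresis. Activity fitted in both directions against DMSO.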
# [3] = ATG_BRE_CIS: Attagene CIS-FACTORIAL HepG2 Assay for human Bone Morphogenetic Protein (BMP) Response Element (BRE) (AID 2282933); settings: HepG2 BMP response element reporter, Attagene transcription factor profiling; actives raise or lower the signal
# How it was run: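 Gain- or loss-of-signal was derived by bidirectional fitting against DMSO controls. The signal came from reporter mRNA, measured by RT-PCR and capillary electrophoresis, in HepG2 cells transiently carrying multiple reporter units and dosed for 24 h.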
# [4] = target: Paired box protein Pax-6 (Homo sapiens) (UniProt P26367); assay: ATG_Pax6_CIS: Attagene CIS-FACTORIAL HepG2 Assay for human Paired Box 6 (PAX6) (AID 2282956); settings: HepG2 CIS-FACTORIAL PAX6 reporter transcription, RNA readout; actives raise or lower the signal
# Paired box protein Pax-6 (Homo sapiens), sequence (P26367 whole entry, looked up): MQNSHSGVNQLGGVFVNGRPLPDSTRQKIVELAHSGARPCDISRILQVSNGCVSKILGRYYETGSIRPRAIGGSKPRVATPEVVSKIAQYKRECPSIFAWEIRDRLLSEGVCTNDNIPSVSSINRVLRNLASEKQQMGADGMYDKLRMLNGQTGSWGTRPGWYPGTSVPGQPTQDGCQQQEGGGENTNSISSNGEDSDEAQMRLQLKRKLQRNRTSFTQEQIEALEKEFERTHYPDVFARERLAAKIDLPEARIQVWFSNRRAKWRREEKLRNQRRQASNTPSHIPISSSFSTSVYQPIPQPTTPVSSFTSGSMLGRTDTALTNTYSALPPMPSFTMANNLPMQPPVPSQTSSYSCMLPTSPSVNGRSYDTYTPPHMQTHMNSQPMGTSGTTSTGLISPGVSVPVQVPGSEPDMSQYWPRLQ
# How it was run: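 Multiplexed cis-reporter HepG2 system; 24 h treatment; reporter mRNA read by RT-PCR/CE fluorescence; bidirectional fit vs DMSO.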
# [5] = ATG_TAL_CIS: Attagene CIS-FACTORIAL HepG2 Assay for human TAL Basal Promoter (AID 2282966); settings: HepG2 Attagene cis-factorial TAL promoter reporter; actives raise or lower the signal;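 note: background control endpoint measuring basal TAL promoter reporter mRNA not a specific factor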
# How it was run: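 Fluorescence of labelled reporter cDNA fragments, resolved by capillary electrophoresis, gave the readout. Human HepG2 liver cells carried transiently transfected cis-element reporter units and were treated for 24 hours; activity was fitted bidirectionally against DMSO.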
# [6] = ATG_TGFb_CIS: Attagene CIS-FACTORIAL HepG2 Assay for human Transforming Growth Factor (TGF) (AID 2282967); settings: HepG2 Attagene CIS TGFb reporter, mRNA transcription; actives raise or lower the signal
# How it was run: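 Transcript-level reporter readout: HepG2 transfectants, 24 h exposure, RNA to cDNA, reporter-specific PCR, fluorescent primer extension, capillary sizing against ROX standards. Gain- or loss-of-signal relative to DMSO.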
# [7] = target: X-box-binding protein 1 (Homo sapiens) (UniProt P17861); assay: ATG_Xbp1_CIS: Attagene CIS-FACTORIAL HepG2 Assay for human X-box Binding Protein 1 (XBP1) (AID 2282972); settings: HepG2 XBP1 cis-element reporter, Attagene multiplex; actives raise or lower the signal
# X-box-binding protein 1 (Homo sapiens), sequence (P17861 whole entry, looked up, the tested form may be a part): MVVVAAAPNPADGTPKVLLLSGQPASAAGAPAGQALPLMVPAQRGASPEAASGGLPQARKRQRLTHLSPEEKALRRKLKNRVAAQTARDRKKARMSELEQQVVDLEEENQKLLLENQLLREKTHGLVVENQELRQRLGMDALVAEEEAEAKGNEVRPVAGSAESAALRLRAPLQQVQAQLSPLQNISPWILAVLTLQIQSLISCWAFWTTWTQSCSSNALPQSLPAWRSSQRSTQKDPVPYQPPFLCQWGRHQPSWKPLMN
# How it was run: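 Fluorescence-labelled cDNA fragments from reporter transcripts, separated by capillary electrophoresis, give the signal. Source: HepG2 cells transfected with promoter-driven reporter units, harvested 24 h post-dose. DMSO served as reference for bidirectional curve fitting.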
# [8] = ATG_NFI_CIS: Attagene CIS-FACTORIAL HepG2 Assay for human Nuclear Factor I (NFI) (AID 2282989); settings: HepG2 cis-regulatory reporter, NFI response element transcription; actives raise or lower the signal
# How it was run: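 After transient transfection of HepG2 with cis-promoter reporter constructs and 24 h dosing, RNA is reverse-transcribed, amplified, 6-FAM end-labelled and HpaI-digested before capillary analysis. Bidirectional curve fitting against DMSO.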
# [9] = target: Myc proto-oncogene protein (Homo sapiens) (UniProt P01106); assay: ATG_Myc_CIS: Attagene CIS-FACTORIAL HepG2 Assay for human Myelocytomatosis (Myc) Proto-Oncogene Transcription Factor (AID 2282990); settings: HepG2, Attagene cis-reporter transcription factor activity; actives raise or lower the signal
# Myc proto-oncogene protein (Homo sapiens), sequence (P01106 whole entry, looked up): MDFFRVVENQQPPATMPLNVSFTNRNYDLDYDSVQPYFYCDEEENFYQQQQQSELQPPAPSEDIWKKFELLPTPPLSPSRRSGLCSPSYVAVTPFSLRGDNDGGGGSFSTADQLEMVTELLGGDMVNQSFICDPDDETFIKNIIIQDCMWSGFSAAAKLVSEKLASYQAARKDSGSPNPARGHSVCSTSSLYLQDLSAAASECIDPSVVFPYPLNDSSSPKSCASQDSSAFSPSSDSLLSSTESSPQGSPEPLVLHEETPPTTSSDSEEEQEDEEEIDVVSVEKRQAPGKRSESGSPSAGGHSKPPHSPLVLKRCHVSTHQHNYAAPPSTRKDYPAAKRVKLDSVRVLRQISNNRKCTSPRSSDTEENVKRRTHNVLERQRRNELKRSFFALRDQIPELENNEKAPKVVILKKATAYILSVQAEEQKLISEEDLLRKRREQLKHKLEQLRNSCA
# How it was run: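 Cells of the HepG2 human liver line bear multiple cis-driven reporter transcription units. Reporter mRNA after 24 h exposure is reverse-transcribed, amplified, labelled and resolved by capillary electrophoresis, with gain- or loss-of-signal fitting relative to DMSO.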
# [10] = ATG_NRF2_ARE_CIS: Attagene CIS-FACTORIAL HepG2 Assay for human Nuclear Factor Erythroid 2 Related Factor 2 (NFR2) response to Antioxidant Response Elements (ARE) (AID 2282992); settings: HepG2 Attagene ARE/NRF2 reporter, transcription factor activity; actives raise or lower the signal
# How it was run: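 Multiplexed reporter mRNA profiling in HepG2 after a 24 h chemical exposure. Curves fitted in both directions relative to DMSO negative control.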
# [11] = ATG_Oct_MLP_CIS: Attagene CIS-FACTORIAL HepG2 Assay for human Octamer-Binding Transcription Factor (Oct) (AID 2282993); settings: HepG2 Attagene cis-factorial Oct reporter, mRNA; actives raise or lower the signal
# How it was run: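 Cells of the HepG2 line express promoter-controlled reporter sequences whose mRNA levels, after 24 h treatment, are measured by RT-PCR and capillary electrophoresis. Increases and decreases are scored relative to DMSO.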
# [12] = target: Peroxisome proliferator-activated receptor gamma (Homo sapiens) (UniProt P37231); assay: ATG_PPARg_TRANS: Attagene TRANS-FACTORIAL HepG2 Assay for human Peroxisome Proliferator-activated Receptor-gamma (PPARg) (AID 2283007; active = hit-call score of the fitted dose curve at least 0.9, where 1 is the maximum)
# Peroxisome proliferator-activated receptor gamma (Homo sapiens), sequence (P37231 whole entry, looked up, the tested form may be a part): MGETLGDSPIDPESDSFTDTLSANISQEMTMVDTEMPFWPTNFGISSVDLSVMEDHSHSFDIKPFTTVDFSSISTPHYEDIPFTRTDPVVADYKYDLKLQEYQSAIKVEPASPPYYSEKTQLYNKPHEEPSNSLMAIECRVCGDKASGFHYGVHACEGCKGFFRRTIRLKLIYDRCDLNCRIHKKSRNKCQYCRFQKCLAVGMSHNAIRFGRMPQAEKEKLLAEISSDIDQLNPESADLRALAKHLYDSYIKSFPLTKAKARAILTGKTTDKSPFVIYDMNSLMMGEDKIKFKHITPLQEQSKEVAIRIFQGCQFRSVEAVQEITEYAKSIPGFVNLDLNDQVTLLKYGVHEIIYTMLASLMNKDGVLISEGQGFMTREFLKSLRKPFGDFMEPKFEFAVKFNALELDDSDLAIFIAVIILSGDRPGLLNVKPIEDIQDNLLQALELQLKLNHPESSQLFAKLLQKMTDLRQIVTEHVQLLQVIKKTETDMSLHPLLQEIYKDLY
# How it was run: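 Gain-of-signal endpoint relative to DMSO, derived from reporter mRNA levels quantified by RT-PCR and capillary electrophoresis. Cells were HepG2 transiently expressing a chimeric NR-Gal4 construct with GAL4-UAS reporters, exposed to chemicals for 24 h.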
# [13] = ATG_XTT_Cytotoxicity: Cytotoxicity Assessment in the Attagene TRANS-FACTORIAL HepG2 Assay (AID 2283584; active = hit-call score of the fitted dose curve at least 0.9, where 1 is the maximum)
# How it was run: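 Cells: human HepG2, transiently transfected with MRTU reporter constructs. Exposure 24 h. Readout: XTT, cell number. Baseline/neg ctrl DMSO; loss-of-signal scored.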
# [14] = ATG_GLI_CIS: Attagene CIS-FACTORIAL HepG2 Assay for human Zinc Finger Protein GLI1 (AID 2282945); settings: HepG2, Attagene cis-factorial reporter mRNA, GLI element; actives raise or lower the signal
# How it was run: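 Bidirectional curve fits relative to DMSO, using reporter mRNA levels from RT-PCR plus capillary electrophoresis. Cells were HepG2 transiently carrying cis-regulated reporter constructs, harvested 24 h after dosing.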
# [15] = ATG_RORE_CIS: Attagene CIS-FACTORIAL HepG2 Assay for human RAR-related Orphan Receptor Element (RORE) (AID 2282959); settings: HepG2 Attagene cis-factorial RORE reporter, mRNA; actives raise or lower the signal
# How it was run: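 Endogenous factor activity at a cis response element is read as reporter transcript levels in HepG2 cells, 24 h post-dose. Transcripts are quantified by RT-PCR with capillary electrophoresis, and data fitted in both directions against DMSO.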
# [16] = ATG_VDRE_CIS: Attagene CIS-FACTORIAL HepG2 Assay for human Vitamin D Receptor Element (VDRE) (AID 2282968); settings: HepG2 VDRE cis-reporter transcription, actives raise or lower the signal
# How it was run: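 In transiently transfected HepG2 liver cells, gain or loss of reporter mRNA after 24 h exposure is scored relative to DMSO, using fluorescence detection by capillary electrophoresis of RT-PCR products.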
# [17] = ATG_M_32_TRANS: Attagene TRANS-FACTORIAL HepG2 Assay for M32 Transcription Factor (Internal Marker) (AID 2282984; active = hit-call score of the fitted dose curve at least 0.9, where 1 is the maximum;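 note: transcript level of a background control reporter unit measured by RT-PCR and capillary electrophoresis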); settings: HepG2 Attagene TRANS M32 internal marker reporter
# How it was run: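 Using transiently transfected HepG2 cells exposed to test chemicals for 24 h, reporter transcripts are converted to labelled cDNA fragments and quantified by capillary electrophoresis. DMSO defines the activity baseline.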
# [18] = ATG_NF_kB_CIS: Attagene CIS-FACTORIAL HepG2 Assay for human Nuclear Factor Kappa B (NF-kB) (AID 2282991); settings: HepG2 Attagene cis-factorial NF-kB reporter mRNA; actives raise or lower the signal
# How it was run: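 Measures mRNA induction of an NF-kB-responsive cis-element reporter in HepG2 cells transfected with multiple reporter units, sampled 24 h post-dosing; quantified by fluorescence after RT-PCR and capillary electrophoresis, fitted for activation or inhibition against DMSO.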
# [19] = target: Cellular tumor antigen p53 (Homo sapiens) (UniProt P04637); assay: ATG_p53_CIS: Attagene CIS-FACTORIAL HepG2 Assay for human p53 Transcription Factor (AID 2282994); settings: HepG2 p53 cis-element reporter, Attagene mRNA; actives raise or lower the signal
# Cellular tumor antigen p53 (Homo sapiens), sequence (P04637 whole entry, looked up): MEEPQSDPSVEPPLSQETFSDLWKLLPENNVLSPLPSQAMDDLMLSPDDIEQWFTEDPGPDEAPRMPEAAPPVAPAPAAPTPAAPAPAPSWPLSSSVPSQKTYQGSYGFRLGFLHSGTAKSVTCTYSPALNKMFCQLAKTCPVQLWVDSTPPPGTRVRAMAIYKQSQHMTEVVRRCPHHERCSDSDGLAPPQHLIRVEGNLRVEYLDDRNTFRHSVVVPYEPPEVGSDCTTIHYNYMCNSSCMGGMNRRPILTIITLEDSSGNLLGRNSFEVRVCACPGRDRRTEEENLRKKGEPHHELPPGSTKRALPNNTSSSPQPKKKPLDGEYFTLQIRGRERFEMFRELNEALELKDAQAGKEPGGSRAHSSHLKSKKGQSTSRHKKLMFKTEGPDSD
# How it was run: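 Multiplexed reporter mRNA assay in human HepG2 liver cells; cis-regulated units report endogenous factor activity. Values come from bidirectional curve fitting against DMSO negative control after 24 h treatment.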
# [20] = target: Nuclear receptor subfamily 1 group I member 2 (Homo sapiens) (UniProt O75469); assay: ATG_PXR_TRANS: Attagene TRANS-FACTORIAL HepG2 Assay for human Pregnane X Receptor (PXR) (AID 2283008; active = hit-call score of the fitted dose curve at least 0.9, where 1 is the maximum)
# Nuclear receptor subfamily 1 group I member 2 (Homo sapiens), sequence (O75469 whole entry, looked up, the tested form may be a part): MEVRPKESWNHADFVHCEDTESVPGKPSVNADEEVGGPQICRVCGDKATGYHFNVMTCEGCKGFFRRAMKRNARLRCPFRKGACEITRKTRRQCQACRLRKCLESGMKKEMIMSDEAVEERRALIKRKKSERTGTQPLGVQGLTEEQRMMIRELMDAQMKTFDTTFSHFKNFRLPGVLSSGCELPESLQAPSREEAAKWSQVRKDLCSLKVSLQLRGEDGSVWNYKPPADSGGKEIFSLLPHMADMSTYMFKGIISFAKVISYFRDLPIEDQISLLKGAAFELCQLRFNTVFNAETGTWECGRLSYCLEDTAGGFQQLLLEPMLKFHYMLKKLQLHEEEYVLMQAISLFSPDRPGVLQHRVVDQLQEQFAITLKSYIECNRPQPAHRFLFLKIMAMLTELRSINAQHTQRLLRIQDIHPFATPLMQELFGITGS
# How it was run: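 Measures mRNA induction of a GAL4-UAS-driven reporter in human HepG2 cells transiently expressing PXR fused to Gal4, following 24 h treatment. DMSO served as negative control and baseline.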
structure (smiles),measurement,setting,value
O=[N+]([O-])O,outcome,[1],inactive
same,outcome,[2],inactive
same,outcome,[3],inactive
same,outcome,[4],inactive
same,outcome,[5],inactive
same,outcome,[6],inactive
same,outcome,[7],inactive
same,outcome,[8],inactive
same,outcome,[9],inactive
same,outcome,[10],inactive
same,outcome,[11],inactive
same,outcome,[12],inactive
same,outcome,[13],inactive
Nc1cc(Cl)cc(Cl)c1,outcome,[1],inactive
same,outcome,[2],inactive
same,outcome,[3],inactive
same,outcome,[14],inactive
same,outcome,[4],inactive
same,outcome,[15],inactive
same,outcome,[5],inactive
same,outcome,[6],inactive
same,outcome,[16],inactive
same,outcome,[7],inactive
same,outcome,[17],inactive
same,outcome,[8],inactive
same,outcome,[9],inactive
same,outcome,[18],inactive
same,outcome,[10],inactive
same,outcome,[11],inactive
same,outcome,[19],inactive
same,outcome,[20],inactive
same,outcome,[13],inactive
Nc1ccccc1C(=O)OCCc1ccccc1,AC50,[1],10 µM (active)
same,outcome,[2],inactive
same,outcome,[3],inactive
same,outcome,[14],inactive
same,AC50,[15],20.8 µM (active)
same,AC50,[5],33.4 µM (active)
same,outcome,[6],inactive
same,AC50,[16],22.3 µM (active)
same,outcome,[7],inactive
same,outcome,[17],inactive
same,outcome,[8],inactive
same,outcome,[9],inactive
same,outcome,[18],inactive
same,AC50,[10],13.1 µM (active)
same,outcome,[11],inactive
same,outcome,[19],inactive
same,AC50,[12],24.9 µM (active)
same,AC50,[20],19.2 µM (active)
same,outcome,[13],inactive
CC(C)(Cl)Cl,outcome,[1],inactive
same,outcome,[2],inactive
same,outcome,[3],inactive
same,outcome,[14],inactive
same,outcome,[4],inactive
same,outcome,[5],inactive
same,outcome,[16],inactive
same,outcome,[7],inactive
same,outcome,[17],inactive
same,outcome,[8],inactive
same,outcome,[9],inactive
same,outcome,[18],inactive
same,outcome,[10],inactive
same,outcome,[11],inactive
same,outcome,[19],inactive
same,outcome,[12],inactive
same,outcome,[20],inactive
same,outcome,[13],inactive
CCOC(=O)N(C)N=O,outcome,[1],inactive
same,outcome,[2],inactive
same,outcome,[3],inactive
same,outcome,[14],inactive
same,outcome,[15],inactive
same,outcome,[5],inactive
same,outcome,[6],inactive
same,outcome,[16],inactive
same,outcome,[7],inactive
same,outcome,[17],inactive
same,outcome,[8],inactive
same,outcome,[9],inactive
same,outcome,[18],inactive
same,outcome,[10],inactive
same,outcome,[11],inactive
same,outcome,[19],inactive
same,outcome,[12],inactive
COc1ncc(F)c2nc(S(=O)(=O)Nc3c(F)cccc3F)nn12,outcome,[1],inactive
same,outcome,[2],inactive
same,outcome,[3],inactive
same,outcome,[14],inactive
same,outcome,[4],inactive
same,outcome,[15],inactive
same,outcome,[5],inactive
same,outcome,[7],inactive
same,outcome,[8],inactive
same,outcome,[9],inactive
same,outcome,[18],inactive
same,outcome,[10],inactive
same,outcome,[11],inactive
same,outcome,[20],inactive
same,outcome,[13],inactive
O=C1Nc2ccc(Cl)cc2C(c2ccccc2)=NC1O (centres undefined),outcome,[1],inactive
same,outcome,[2],inactive
same,outcome,[3],inactive
same,outcome,[4],inactive
same,outcome,[15],inactive
same,outcome,[5],inactive
same,outcome,[6],inactive
same,outcome,[16],inactive
same,outcome,[7],inactive
same,outcome,[9],inactive
same,outcome,[11],inactive
same,outcome,[19],inactive
same,outcome,[12],inactive
same,outcome,[20],inactive
same,outcome,[13],inactive
O=C(O)COc1ccccc1,outcome,[1],inactive
same,outcome,[2],inactive
same,outcome,[3],inactive
same,outcome,[14],inactive
same,outcome,[4],inactive
same,outcome,[5],inactive
same,outcome,[16],inactive
same,outcome,[7],inactive
same,outcome,[17],inactive
same,outcome,[8],inactive
same,outcome,[9],inactive
same,outcome,[18],inactive
same,outcome,[10],inactive
same,outcome,[11],inactive
same,outcome,[19],inactive
same,outcome,[12],inactive
same,outcome,[20],inactive
same,outcome,[13],inactive
